IL1B secr inh: blocks inflammasome-driven IL-1 beta release. THP-1 LPS/ATP IL-1B secretion, AlphaLISA, 16 h; hits give low values. activity change, % at 57.5 µM. 360,000 tested, 4.7% active. AID 743279; in the data active = activity change below about -50%; inconclusive = mostly about -30% to -49%; also: % is scaled to controls: 0 for no effect and ±100 for the full control effect
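THP-1 cells pretreated 1 hr with compounds (up to 57.5 uM final), then stimulated with LPS (250 ng/mL final) plus ATP (1.25 mM final); secreted IL-1B measured by AlphaLISA after 16 hr, decreased signal indicating inhibition.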
SW480 rerep: induces DNA re-replication in SW480 colon adenocarcinoma cells. SW480 DNA re-replication, Hoechst DNA content imaging, 48 h. Potency, µM (top dose mostly 46.1 µM), for inactives: at the highest dose re-replication activation, hits mostly activators. 340,000 tested, 1.8% active; also: potency is read from the fitted curve at half-maximal effect; % of control where 0% means no effect; nearly all actives have a fitted effect of over 55% in size
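250 cells/well; 23 nL cpd via pin tool; 48 hr, 37 C, 5% CO2; Hoechst 40 min; imager read of total nuclear intensity, ex 405/em 500-530 nm.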
MCF10A rerep: induces DNA re-replication in MCF 10a normal breast cells. 350,000 tested, 2.9% active. MCF 10A DNA re-replication, Hoechst nuclear intensity, 48 h. AID 624296. Potency, µM (highest dose often 46.1 µM), inactives show at the top dose activity, positive = re-replication, actives largely listed as activators; also: potency is read from the fitted curve at half-maximal effect; % of control where 0% means no effect; nearly all actives have a fitted effect of over 50% in size
DT40 TDP1 no CPT: qHTS for Inhibitors of human tyrosyl-DNA phosphodiesterase 1 (TDP1): qHTS in cells in absence of CPT; DT40 Tdp1-/- hTDP1 cells, no CPT, ATP luminescence, 48 h; Potency, µM (series often up to 46.2 µM), for the others: top-dose activity change, negative = growth inhibition, hits mostly inhibitors; 420,000 tested, 15% active; also: potency is read from the fitted curve at half-maximal effect; % is scaled to controls: 0 for no effect and ±100 for the full control effect; nearly all actives have a fitted effect of over 55% in size
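Growth of hTDP1-complemented DT40 Tdp1-knockout cells is measured by ATP luminescence after at least 48 hr compound exposure at 37 °C, with DMSO substituting for the 20 nM CPT used in the parallel screen.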
BCR signal inh: inhibitors of chronic active B-cell receptor signaling; Potency, µM (titrated, usually from 46.1 µM), inactives show at the highest dose activity change, negative = inhibition, actives largely listed as inhibitors; 340,000 tested, 0.05% active; AID 493014; ABC-DLBCL IkBa-CBG/CBR reporter, luminescence ratio, 4 h; active = well fitted inhibition curve with a large enough effect in the signal ratio, with a control signal flat, not every such curve was filed as active; inconclusive = small, poorly fitted or top-dose-only effect, or effect the other way, or a change in a side signal; the % refers to the signal ratio;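 also: potency is read from the fitted curve at half-maximal effect; plate controls were basal doxycycline-induced cells for no effect and cells given 10 µM MG132 for full effect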
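Concentration-response series (up to 46 uM) were applied to TMD8 dual-reporter cells for 4 h at 37C with doxycycline. Green/red ratio, after filter-overlap correction, defined %Activity; red signal alone was normalised to basal cells and zero luminescence.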
DT40 TDP1 CPT: DT40-hTDP1 cell growth loss with CPT. chicken DT40 Tdp1-/-;hTDP1 cells + 20 nM CPT, ATP luminescence, 48 h. Potency, µM (top dose mostly 46.2 µM), for the others: at the top dose activity change, negative = growth inhibition, most hits filed as inhibitors. 420,000 tested, 12% active; also: potency is read from the fitted curve at half-maximal effect; % is scaled to controls: 0 for no effect and ±100 for the full control effect; nearly all actives have a fitted effect of over 55% in size
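Chicken DT40 Tdp1-/- cells stably complemented with human TDP1 were seeded at 400 cells/well in medium containing 20 nM camptothecin, exposed to pin-transferred compounds, and grown at 37 °C for at least 48 hr. Viability was read as ATP luminescence.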
Active calls of the source: *; ! = a repeat was not active; [ ] = dose if it differs, or a comment. Most compounds without a hit are left out; they make up all but 19% or so of the library. Unless noted, calls follow the shape of the dose curve; as a rule, active = well fitted curve in the direction sought with a large enough effect; inconclusive = small, poorly fitted or top-dose-only effect, or another doubt; inactive = no such curve, though single readings can be large; an effect the other way counts as inactive or inconclusive.

How did CCN(C[C@H]1N[C@@](CC)(C(=O)OC)[C@H]2C(=O)N(Cc3ccccc3)C(=O)[C@@H]12)C(=O)Nc1ccc(Cl)cc1 do in these assays?
IL1B secr inh: -23; SW480 rerep: -1%[9.22 µM]; MCF10A rerep: 25%; DT40 TDP1 no CPT: 21µM*; BCR signal inh: 2%; DT40 TDP1 CPT: inconclusive

Results for COc1ccc(NC(=O)c2cn(CCC#N)nc2-c2ccc(OC)c(OC)c2)cc1 ?
IL1B secr inh: 7; SW480 rerep: -43%; MCF10A rerep: 6.5µM*; DT40 TDP1 no CPT: 17%; BCR signal inh: inconclusive; DT40 TDP1 CPT: -17%

Results for CSCCC(c1nnnn1Cc1ccccc1)N1CCC(n2c(=O)[nH]c3ccccc32)CC1 (configuration not stated) ?
IL1B secr inh: -22; DT40 TDP1 no CPT: 1.8µM*; DT40 TDP1 CPT: 2.9µM*

How did CN(C(=O)CSc1nc2ccc(NC(=O)COc3ccc(Cl)cc3)cc2s1)c1ccccc1 do in these assays?
DT40 TDP1 no CPT: 10µM*; DT40 TDP1 CPT: 13µM*

How did COc1ccc(OC)c(N2C(=O)/C(=C/c3ccco3)C(=O)NC2=S)c1 do in these assays?
IL1B secr inh: 15; SW480 rerep: -6%; MCF10A rerep: -10%; DT40 TDP1 no CPT: -27%; BCR signal inh: 3%; DT40 TDP1 CPT: -21%

What do the screens show for `Cc1cccc([N+](=O)[O-])c1`?
IL1B secr inh: inconclusive; SW480 rerep: inconclusive; MCF10A rerep: -2%; DT40 TDP1 no CPT: -3%; BCR signal inh: -2%; DT40 TDP1 CPT: 4%

How did CC(C)CCOP(=O)(c1ccc(N(C)C)cc1)C(O)c1ccc(Cl)cc1Cl (configuration not stated) do in these assays?
IL1B secr inh: -88*; SW480 rerep: inconclusive; MCF10A rerep: inconclusive; DT40 TDP1 no CPT: 21µM*; BCR signal inh: -13%; DT40 TDP1 CPT: 16µM*

Results for COc1ccc(CCNC(=O)N2c3ccccc3Sc3ccccc32)cc1 ?
IL1B secr inh: inconclusive; SW480 rerep: 24%; MCF10A rerep: 16µM*; DT40 TDP1 no CPT: inconclusive; DT40 TDP1 CPT: inconclusive

What do the screens show for `CC1(C)C(=O)C=C[C@@]2(C)C1CC(O)[C@]1(C)C2CC[C@@]2(C)C(c3ccoc3)OC(=O)C3O[C@]312` (some centres not stated)?
DT40 TDP1 no CPT: 12µM*; DT40 TDP1 CPT: 13µM*

Results for CCN(CC)C(=O)c1ccc(NC(=O)c2ccc(-n3cncn3)c([N+](=O)[O-])c2)cc1 ?
IL1B secr inh: -5; SW480 rerep: -1%; MCF10A rerep: 5%; DT40 TDP1 no CPT: inconclusive; BCR signal inh: -9%; DT40 TDP1 CPT: -29%

How did COc1ccc(OC(=O)N2C/C(=C/c3ccccc3)C(=O)/C(=C\c3ccccc3)C2)cc1 do in these assays?
IL1B secr inh: -87*; SW480 rerep: 3.7µM*; MCF10A rerep: 7.3µM*; DT40 TDP1 no CPT: 1.5µM*; DT40 TDP1 CPT: 1.2µM*

What do the screens show for `Cc1ccc(OC(=O)N(C)C[C@H]2OCc3cnnn3CCCC(=O)N([C@H](C)CO)C[C@@H]2C)cc1`?
IL1B secr inh: -21; DT40 TDP1 no CPT: inconclusive; DT40 TDP1 CPT: inconclusive

What do the screens show for `CCCCCCCCCOc1ccc2[nH]cc(CCN)c2c1`?
DT40 TDP1 no CPT: 8.2µM*; BCR signal inh: inconclusive; DT40 TDP1 CPT: 7.3µM*

How did C[C@]12CCC3C(CC[C@]4(O)CC(O)CC[C@@]34C=O)[C@]1(O)CCC2C1=CC(=O)OC1 (some centres not stated) do in these assays?
DT40 TDP1 no CPT: -21%; DT40 TDP1 CPT: 10%

How did C/C=C1/CN2CC[C@]34C(=C(C=O)[C@H]1C[C@@H]23)Nc1ccccc14 do in these assays?
DT40 TDP1 no CPT: inconclusive; DT40 TDP1 CPT: -14%

What do the screens show for `CCCCCCC(C)(C)c1ccc([C@@H]2C[C@H](O)CC[C@H]2CCCO)c(O)c1`?
IL1B secr inh: -67*; SW480 rerep: 13%; MCF10A rerep: -4%; DT40 TDP1 no CPT: 18µM*; BCR signal inh: inconclusive; DT40 TDP1 CPT: 21µM*!

How did NNc1ccccc1 do in these assays?
SW480 rerep: 0%; MCF10A rerep: 1%; DT40 TDP1 no CPT: 1%; DT40 TDP1 CPT: -13%

Results for C[C@H]1CCC[C@H](O)CCCCCc2cc(O)cc(O)c2C(=O)O1 ?
IL1B secr inh: -19; SW480 rerep: inconclusive; MCF10A rerep: inconclusive; DT40 TDP1 no CPT: 18µM*; BCR signal inh: inconclusive; DT40 TDP1 CPT: 15µM*

Results for CC(C)N(C(=O)CCl)c1ccccc1 ?
IL1B secr inh: -51*; SW480 rerep: inconclusive; MCF10A rerep: inconclusive; DT40 TDP1 no CPT: 8.2µM*; DT40 TDP1 CPT: 6.5µM*

What do the screens show for `CCC1(c2ccc(N)cc2)CCC(=O)NC1=O` (configuration not stated)?
IL1B secr inh: 32; SW480 rerep: -29%; MCF10A rerep: -2%; DT40 TDP1 no CPT: -8%; DT40 TDP1 CPT: -12%

Results for COC(=O)C1=C(C)n2nnnc2NC1c1ccc(Cl)cc1 (configuration not stated) ?
IL1B secr inh: -6; SW480 rerep: 6%; MCF10A rerep: 6%; DT40 TDP1 no CPT: -27%; BCR signal inh: -25%; DT40 TDP1 CPT: inconclusive

How did C[C@H](CO)N1C[C@H](C)[C@H](CN(C)S(=O)(=O)c2ccc(Cl)cc2)OCc2ccccc2-c2c(n(C)c3ccccc23)C1=O do in these assays?
IL1B secr inh: -15; DT40 TDP1 no CPT: 9.2µM*; DT40 TDP1 CPT: 26µM*

How did CCCOP(=O)(c1ccc(N(C)C)cc1)C(O)c1ccc(Cl)cc1 (configuration not stated) do in these assays?
IL1B secr inh: -14; SW480 rerep: -3%; MCF10A rerep: -10%; DT40 TDP1 no CPT: -20%; BCR signal inh: inconclusive; DT40 TDP1 CPT: 4%

How did O=C(c1cc2cc(Cl)ccc2[nH]1)N1CCC2(CC1)OCCO2 do in these assays?
IL1B secr inh: 2; SW480 rerep: -2%; MCF10A rerep: 23µM*; DT40 TDP1 no CPT: inconclusive; BCR signal inh: 0%; DT40 TDP1 CPT: 18µM*

How did COCC(=O)N(c1c(C)cccc1C)C(C)C(=O)OC (configuration not stated) do in these assays?
SW480 rerep: 2%; MCF10A rerep: 0%; DT40 TDP1 no CPT: inconclusive; DT40 TDP1 CPT: 3%

Screening results (PubChem BioAssay)
